The list is not random: actives were taken first. Their share in the collection is about 2.4%.
TLR9-MyD88 inh – TLR9-MyD88 interaction inhibition; CHO BLA complementation TLR9-MyD88, CCF4 FRET ratio; inhibition, % at 4.98 µM; 340,000 tested, 0.21% active; AID 504734;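 active = inhibition above the mean over all tested compounds plus 3 SD, cut at about 21% in these data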
m5-HT2A agonist – mouse HTR2A agonism via beta-arrestin recruitment | CHO-K1 mHTR2A beta-arrestin complementation, luminescence; percent of 30 µM serotonin response | P35363 | activation, % at 7.6 µM | 360,000 tested, 0.66% active | AID 624169;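 active = activation above a run cutoff, the mean activation of all tested compounds plus 3 SD, cut at about 14% in these data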
TLR4 MyD88 comp – blocks binding of human TLR4 to MyD88 | O00206+Q99836 | HeLa CL3-4 TLR4/MyD88 BLA complementation, FRET ratio | inhibition, % at 8.4 µM | 200,000 tested, 0.18% active | AID 861; in the data active = inhibition above about 25%
CRFR2-BP antag – antagonists of CRF-binding protein/CRF-R2 receptor complex. HEK293 CRF-R2/CRF-BP, CRF-induced calcium fluorescence. 350,000 tested, 0.59% active. inhibition, % at 11.8 µM. AID 588475;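 active = inhibition of the ligand-induced calcium signal above about 50% at the single tested concentration, limit read from the data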
ABHD5-PLIN5 inh – ABHD5-PLIN5 protein interaction inhibition; Q00G26+Q8WTS1; 360,000 tested, 0.78% active; inhibition, % at 4 µM; AID 602281; Split G. princeps luciferase complementation, luminescence, 4 h;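 active = inhibition above the mean inhibition across every tested compound plus 3 SD, cut at about 22% in these data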
NOD2 RIPK2 PPI – NOD2-RIPK2 protein interaction inhibition; 360,000 tested, 0.38% active; inhibition, % at 4.98 µM; CHO BLA complementation NOD2-RIPK2, CCF4 ratio; in the data active = inhibition above about 21%
OPRM1 ag – OPRM1 agonism in mouse HTR2A counterscreen; shares compounds with m5-HT2A agonist; U2OS OPRM1 beta-arrestin PathHunter, luminescence; DMSO 0%, DAMGO 9.3 µM 100%; activation, % at 9.3 µM; 2,300 tested, 5.3% active; AID 624380;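 active = mean activation above the mean of DMSO-only wells plus 3 SD, cut at about 0.5% in these data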
HTR2A ag conf – mouse HTR2A agonism confirmed; shares compounds with m5-HT2A agonist; CHO-K1 PathHunter beta-arrestin recruitment, luminescence; DMSO 0%, 30 µM serotonin 100%; activation, % at 7.6 µM; 2,300 tested, 19% active; AID 624381;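 active = mean activation across triplicates above the hit threshold derived in the original primary screen, cut at about 15% in these data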
Hits are given with their value; i = inactive; nt = no result given.

SMILES | TLR9-MyD88 inh | m5-HT2A agonist | TLR4 MyD88 comp | CRFR2-BP antag | ABHD5-PLIN5 inh | NOD2 RIPK2 PPI | OPRM1 ag | HTR2A ag conf
Cc1cccn2c(=O)nc(SCC(=O)NCc3ccccc3)nc12 | i | 15 | nt | i | i | i | i | i
COc1cc2c(cc1OC)[C@@H]1Cc3cc4c(cc3[C@H](C2)N1C)OCO4 | i | 18 | i | i | i | i | i | i
CCn1nc(C)c(NC(=O)/C=C/c2ccc(OC)c(COc3ccc(Cl)cc3Br)c2)c1C | i | i | i | i | i | i | nt | nt
CCOc1ccc(/C=N/N2C(C)CCCC2C)cc1 (stereo not given) | i | 17 | nt | i | i | i | i | i
COc1ccccc1/C=C/C(=O)NCC(=O)n1nc(C)cc1C | i | 18.7 | nt | i | i | i | i | i
CCCCNc1c(-c2cc3ccccc3o2)nc2nc(C)cc(C)n12 | nt | 18 | nt | nt | i | i | 0.8 | i
Cc1cccn2c(=O)c(/C=C(\C#N)C(=O)NC3CCS(=O)(=O)C3)c(Oc3ccccc3Cl)nc12 (stereo not given) | i | i | nt | i | i | i | nt | nt
O=C1C(=Cc2ccc(F)cc2)CCc2ccccc21 | nt | i | nt | nt | i | i | nt | nt
Cc1ccc(-c2ccc(/C=N/NC(=O)Cc3nnc(N)s3)o2)cc1Cl | i | i | nt | i | i | i | nt | nt
CCC(c1nnnn1Cc1ccco1)N(Cc1ccccc1OC)Cc1cc2cc(C)ccc2[nH]c1=O (stereo not given) | i | i | i | i | i | i | nt | nt
CN(C)S(=O)(=O)c1cc(NC(=O)CN2CCN(c3ccccc3)CC2)ccc1Cl | i | 17.8 | i | i | i | i | i | 45.4
CCC(=O)N1CCC1(C)C(=O)Nc1ccc(OC(F)F)cc1 (stereo not given) | nt | i | nt | nt | i | i | nt | nt
O=C(/C=C/c1ccc[nH]1)c1ccccc1 | i | i | i | i | i | i | nt | nt
O=C(NCC(c1ccco1)N1CCN(c2ccccc2F)CC1)c1ccco1 (stereo not given) | i | 15.2 | nt | i | i | i | i | 36.4
CCc1cc(-c2cnnn2Cc2ccccc2)ccc1-c1cn(CC(C)C)nn1 | i | i | nt | i | i | i | nt | nt
CC(=O)N1CCOc2cc(S(=O)(=O)N3CCN(c4ccccc4)CC3)c(Cl)cc21 | i | 25 | nt | 54 | i | i | i | i
CCC1CCCCN1Cc1nc2c(c(=O)n(C)c(=O)n2C)n1CCC(C)C (stereo not given) | i | 20 | i | i | i | i | i | i
COc1ccc(Cl)cc1S(=O)(=O)N1CCN=C1C | i | 24 | i | i | i | i | i | i
OCCN1CCN(c2ncnc3scc(-c4ccc(F)cc4)c23)CC1 | i | 15.8 | nt | i | i | i | i | i
COCCn1c(=S)[nH]c2cc(C(=O)NC3CCCCC3C)ccc2c1=O (stereo not given) | i | i | nt | i | i | i | nt | nt
CC1CCCCC1NC(=O)COC(=O)CN1C(=O)c2ccccc2C1=O (stereo not given) | i | i | nt | i | i | i | nt | nt
CC1(C(=O)Nc2ccc3c(c2)OCCO3)CSCC(=O)N1C1CC1 (stereo not given) | nt | i | nt | nt | i | i | nt | nt
CC(=O)Nc1cc(-c2cccc(N)c2)cn2c(-c3ccccc3)cnc12 | nt | i | nt | nt | i | i | nt | nt
C[C@@H]1CN([C@@H](C)CO)S(=O)(=O)c2ccc(Br)cc2O[C@@H]1CN(C)S(=O)(=O)c1cn(C)cn1 | i | 17.1 | nt | i | i | i | i | i
CC(C)C[C@H]1CNC(=O)C(=O)N1C[C@@H]1CCCN1C[C@H](Cc1ccc(O)cc1)N1C[C@H](Cc2ccccc2)N(CC2CCCCC2)C(=O)C1=O | nt | i | nt | nt | i | i | nt | nt
CCOC(=O)c1cc2ccccc2n1C1CCN(C)CC1 | nt | i | nt | nt | i | i | nt | nt
COc1ccc(CC(=O)OCC(=O)Nc2ncc(Cl)c(C)c2Cl)cc1 | i | 15 | nt | i | i | i | i | i
N#Cc1ccc(CN2CCN(C(=O)CNS(=O)(=O)c3ccc4c(c3)OCCCO4)CC2)cc1 | i | 15.2 | nt | i | i | i | i | i
CCOC(=O)N(C)c1c(CC)nc2c(OCc3ccc(Cl)cc3)cccn12 | nt | i | nt | nt | i | i | nt | nt
CNCCCN1c2ccccc2CCc2ccccc21 | i | 31 | i | i | i | i | i | i
